Test results published in ChEMBL document CHEMBL3988442, “University of Dundee, Small-Polar-MMV Screening Library” (2021).
About 13,000 (27%) of roughly 48,000 compounds showed an effect of 50% or more. The list shows a part of the results.

system: Wolbachia pipientis; experiment: Anti-Wolbachia Cell-Based Screen; type: functional; set-up: scale not given: in the data most compounds retested in dose-response had high values; conditions: 5 µM

Compound	Percent Effect [%]
CCCc1noc(CCC(=O)N2CCN(C)CC2c2ccccc2)n1 (stereo unspecified)	7.741
CCn1cc(NC(=O)CN2C(=O)CC(C)(C)c3ccccc32)cn1	116.8
O=C(NCc1cc[nH]n1)N1CCCC(N2CCCC2)C1 (stereo unspecified)	111.7
Cc1ccc(CCNc2ncnc3sc4c(c23)CCNC4)o1	6.04
O=C(Nc1ccccc1)C1CCCN(C(=O)Cn2cncn2)C1 (stereo unspecified)	9.271
Cc1cnn(C2CN(CC(O)c3ccccc3)C2)c1 (stereo unspecified)	7.133
Cc1cc(C)c(CNC(=O)N2CCNC(=O)C2)c(=O)[nH]1	-6.191
Cn1ccnc1C(O)(CCNCc1ccc(Cl)o1)C(F)(F)F (stereo unspecified)	-7.652
Fc1cccc(-c2nc(CN3CCn4c(nnc4C4CC4)C3)co2)c1	2.763
Cc1nn(C)c(C)c1C1CCCN1C(=O)CCCc1ccccn1 (stereo unspecified)	91.34
COc1ccccc1OC1CCN(C(=O)c2cccc(O)c2C)CC1	0.8848
Cn1c(Cn2ccnc2)nnc1C1CCN(C(=O)c2cccnc2)CC1	92.17
CN(CCCN1CCCC1)[C@@H]1c2ccccc2C2(CCNCC2)[C@H]1O	1.656
COCCN1CCn2c(CN(C)C(C)C)cnc2C1.O=C(O)C(F)(F)F.O=C(O)C(F)(F)F	115.3
Nc1ccc(C(=O)N2CCCC(c3nccn3Cc3cscn3)C2)cn1 (stereo unspecified)	-28.34
COc1cc(CC(O)CO)c(OC)c2c1OCO2 (stereo unspecified)	13.41
CC(=O)c1cc(CN2C[C@@H](C(=O)O)[C@H](c3cccnc3)C2)cs1	-13.15
CCc1nc(C)c(CNC(=O)CCCN2CCCCC2)s1	-7.179
CC1CCC(N2CCC(NS(=O)(=O)CCOC(C)C)CC2)CC1 (stereo unspecified)	-12.56
Nc1ncc2c(n1)CN(C1CCCC1)C2=O	-0.5678
Cc1ccc(C)c(Oc2ccc(CNC(=O)C3CNC(=O)N3)cn2)c1 (stereo unspecified)	-1.964
Cc1nc(CN2CCC3(CCCN(C(=O)c4cnccn4)C3)C2)cs1.O=C(O)C(F)(F)F (stereo unspecified)	-5.513
COc1cc2c(cc1OC)CN(Cc1ncccc1C(=O)O)CC2	-6.886
CO[C@@H]1CO[C@@]2(CCN(C(=O)COc3ccccc3C)C2)C1	-3.612

Compound	Percent Effect [%]
Cc1nc(CN2C[C@@H]3CN(C(=O)c4cnccn4)C[C@@H]3C2=O)cs1	9.269
CC(=O)Nc1cccc2c1ccn2CC(=O)NC(C)C	119.7
COCCNc1nc(-c2ccc(S(=O)(=O)N3CCCCCC3)cc2)cs1	-3.577
CC(C)(C)C(=O)N1CCC(c2nc(O)cc(-c3ccccn3)n2)CC1	-20.96
O=C(NCCC(O)c1cccs1)c1ccco1 (stereo unspecified)	-4.816
CN(C)S(=O)(=O)N(Cc1cscn1)c1ccccc1	6.938
Cc1cnc(CN2CCN(C(C)c3nc(C)no3)CC2)cn1 (stereo unspecified)	31.99
O=S(=O)(NCCC(O)c1cccs1)c1ccccc1 (stereo unspecified)	2.573
CS(=O)(=O)NC1CCN(C(=O)NCc2cccnc2)CC1	127.5
CN(Cc1cnn(C)c1)CC1CCCN1c1cccnn1 (stereo unspecified)	108.8
CN(C)C(=O)CN1CCN(Cc2coc(-c3cccc(F)c3)n2)CC1	102.1
Cc1nn2c(N3CCCC(C#N)C3)cc(-c3ccccc3)nc2c1C (stereo unspecified)	-8.58
COC1CN(C(=O)Nc2ccccc2)CCC(=O)N(C)c2ccccc21 (stereo unspecified)	93.19
CC(=O)NCCc1cn(-c2cc(F)ccc2C)cn1	0.929
Cc1cc(C)c(CNC(=O)N2CCN(c3cnccn3)CC2)c(=O)[nH]1	-4.919
Cc1cc(C[C@@H]2COC[C@@H]2NC(=O)CN2CCOC2=O)on1	-12.63
CNC(=O)[C@@H]1C[C@@H](N)CN1Cc1ccc2cccc(OC)c2n1	-0.1513
CCN1CCCC1CNCc1cc2cc(OC)c(OC)cc2[nH]c1=O (stereo unspecified)	127.9
Cc1cc(N2CCCN(c3nc(C)nc(C)c3C)CC2)ccn1	23.81
COc1ccccc1C1(C(=O)NCCN2CCOCC2)CCOCC1	3.862
CN(CCc1ccccc1)Cc1nc(Cc2cccc(F)c2)no1	-15.79
Cc1ccnc(OC[C@]23COC[C@H]2CN(C(=O)Cc2ccsc2)C3)n1	106.6
CN1CCCC(C(=O)N2CCC(Oc3ccccn3)CC2)C1 (stereo unspecified)	-2.88
O=C(Cn1cc(Cl)cn1)NCCN1CCC(O)(c2ccc(F)cc2)CC1	66.04

Compound	Percent Effect [%]
Cc1ccc(CN2C[C@H]3C[C@H](C(=O)NCc4cccnc4)[C@@H](C2)O3)cc1	0.7721
CN(Cc1ccc2c(c1)OCCO2)C(=O)Cn1cccnc1=O	7.904
Cc1ccoc1C(=O)NC1CCN(Cc2csc3c(F)cccc23)CC1	2.463
O=C(NC1=NCCS1)C1CSCN1C(=O)C1CCCC1 (stereo unspecified)	-6.178
CC1(Cc2ccccn2)NCCc2[nH]cnc21 (stereo unspecified)	15.49
CN(C)S(=O)(=O)N1CC[C@@H]2CN(Cc3cnn(C)c3)C[C@@H]2C1	-2.262
CCN(CC)S(=O)(=O)N1CC[C@H](c2ccccc2)[C@@H]2[C@H]1CCCCN2C	135.6
CC(C)(C)c1cc(NC(=O)C2CCCO2)n(-c2ccccn2)n1 (stereo unspecified)	-31.1
CC(C)COc1cncc(NCCc2nnc3ccccn23)n1	6.284
Cc1ccc(S(=O)(=O)N2CCOCC2C#N)cc1Br (stereo unspecified)	-3.449
CCC(C)(CC(=O)OC)NCc1nc(C)no1 (stereo unspecified)	-15.67
COc1ccc(CN2CCC(c3nnc(-c4scnc4C)o3)CC2)cc1	115.7
NC(=O)CC1c2cccnc2C(=O)N1Cc1ccccc1 (stereo unspecified)	97.87
CC(=O)N(CCc1nc(-c2cc(C(N)=O)oc2C)cs1)C(C)C	1.206
O=C1CN(C(=O)c2cc(Cl)ccc2F)c2ccccc2N1	1.511
CN1[C@H]2CC[C@@H]1CN(C(=O)c1ccc(-c3ccccc3)[nH]1)CC2	114.3
O=C(c1ccc(C2CCCN2)s1)N1CCN(C(=O)N2CCOCC2)CC1 (stereo unspecified)	14.1
Cc1nccc(CN2CCC(c3nnsc3S(C)(=O)=O)CC2)n1	2.937
COc1ccc(S(=O)(=O)NCCn2cnc(C)cc2=O)cc1C	93.11
CCn1cc(CNc2ccc3nccnc3c2)cn1	0.1341
COc1c2ccc(C(=O)NCCCn3ncccc3=O)cc2nn1C	16.19
Cc1nnc([C@@]23CCO[C@@H]2CCN(Cc2cccc4ccccc24)C3)o1	98.73
Cc1ccc(-c2cc(C(F)(F)F)nc(N3CCOCC3)n2)s1	100.5
Cc1ccc(CN2CC[C@H]3CO[C@H](CN(C)Cc4ccco4)[C@H]3C2)s1.O=C(O)C(F)(F)F.O=C(O)C(F)(F)F	10.16

Compound	Percent Effect [%]
CC(C)c1nnc2n1CCN(C(=O)COc1ccc(C(N)=O)cc1)C2	-6.982
CC(c1nc(C2CC2)no1)N1CCN(Cc2ccc(C#N)cc2)CC1 (stereo unspecified)	26.07
CC(C(=O)N(C)C)N1CCc2onc(-c3cccc(F)c3)c2C1 (stereo unspecified)	-12.34
CCNS(=O)(=O)c1ccc(C)c(C(=O)N(CCC#N)Cc2ccco2)c1	-4.86
c1ccc(Cc2noc(-c3ccc(NCC4COCCO4)nc3)n2)cc1 (stereo unspecified)	114.1
Cc1nnsc1CN(C)C(=O)CCn1cnc2ccccc21	-11.62
O=C(O)C(F)(F)F.O=C(O)C(F)(F)F.c1ccc(CNCC2Cn3nnc(-c4ccncc4)c3CO2)nc1 (stereo unspecified)	9.944
O=C(C1CCOC1)N1CC2(CCN(c3ccccc3)C2)C1 (stereo unspecified)	126.5
CCn1nc(C)cc1C(=O)N1CCOc2cc(C)ccc21	-0.2889
COc1cc(CNCc2ccco2)ccc1OCCO.Cl	-24.56
COCCn1cnc2ccc(NC(=O)c3ccc(OC)cc3)cc2c1=O	162.9
COCCN(CCOC)C(=O)NC1CCCCC1	-2.793
CCC(C)CNC(=O)[C@@H]1CCCN1c1nccc(Nc2ccccc2)n1 (stereo partly specified)	83.24
Cc1csc(-c2cccc(NC(=O)NCC(C)(C)C(N)=O)c2)n1	1.71
COC(=O)c1cc(NC2CCN(CC(F)(F)F)C2=O)ccc1C (stereo unspecified)	1.107
CCOC[C@@]12CCC[C@@H]1CN(C(=O)c1ccc(OC)cc1)C2	116.5
O=C(CCn1cccn1)N1CC[C@@H](c2ccc3ccccc3c2)[C@H](O)C1	28.28
c1ccc(Oc2nccc3occc23)c(CN2CCCCC2)c1	-8.744
COc1ccc([C@@H]2C[C@H](NC(C)=O)C[C@H](CCc3ccccc3)O2)cn1	7.698
CCS(=O)(=O)NCCN1CCc2ccc(F)cc2C1C (stereo unspecified)	-17.56
Cc1cc(NC(=O)Cc2ccccc2O)cnc1N1CCCCC1	13.35
CSc1cccc(CC(=O)N[C@@H]2CCNC[C@H]2O)c1	-1.267
CCOCCC(=O)NC(Cc1ccc(C)cc1)c1ccccn1 (stereo unspecified)	30.55
CN1CCCC[C@@H]2[C@H]1[C@@H](c1ccccc1)CCN2C(=O)c1cnccn1	3.186

Compound	Percent Effect [%]
CN(C)C(=O)N1C[C@H](Oc2ccccn2)[C@H]2OCCC[C@H]21.O=C(O)C(F)(F)F	-8.316
CC(OCC1CC1)C(=O)NCc1cccc(CN2CCN(C)CC2)c1 (stereo unspecified)	14.4
CCS(=O)(=O)N1CCc2nc(C3CCN(C(=O)C4CC4)C3)nc(O)c2C1 (stereo unspecified)	88.69
COc1cccc(CC(=O)N2CCN(C)c3ncccc3C2)c1.O=C(O)C(F)(F)F	-8.872
CN(C)c1cccc(C(=O)NCC2(O)CCOCC2)c1	-18.41
CC(C)(C)OC(=O)N1CCC[C@H](NCc2cc[nH]c2)C1	-5.919
CCc1nc(C2CCCN2CC(=O)Nc2cc(C)on2)no1 (stereo unspecified)	106.9
O=C(Nc1nncs1)N1CCC(CCO)CC1	-8.889
CN1CC2(CCN(S(=O)(=O)C3CC3)CC2)c2ccccc21.O=C(O)C(F)(F)F	-12.74
CN1CCC(c2cc(C(F)(F)F)n3ccnc3n2)CC1	137.1
O=C(c1cccnc1O)N1CCC(COc2ccccc2)CC1	-5.095
O=C(O)c1ccnc(-c2ccnc(N3CCC(F)(F)CC3)n2)c1	-4.386
Cl.Cn1ncc2c1CCCC2NCc1cc(Br)cs1 (stereo unspecified)	7.416
CC(NC(=O)NCCN1CCCCCC1=O)c1ccc(Cl)s1 (stereo unspecified)	-4.831
Fc1ccc(CC2CCN(Cc3cscn3)CC2)cc1	6.196
Cc1ccc(N2CCC3(CN(Cc4cccs4)CCC3(F)F)C2)nn1.O=C(O)C(F)(F)F (stereo unspecified)	80.15
CCN1CCCC12CCN(C(=O)c1ccsc1)CC2.O=C(O)C(F)(F)F	-19.39
COCCC1(CO)CCCN(C(=O)c2cc(C#N)c(=O)[nH]c2C)C1 (stereo unspecified)	6.218
O=C(C1COCCO1)N1CCN(Cc2ccc3c(c2)CCO3)CC1 (stereo unspecified)	2.717
COc1ccc(C(=O)O)cc1-c1cccc(C(C)N(C)C)c1 (stereo unspecified)	-0.7125
